Only a selection was taken, and hits are over-represented in it overall.
VP16 counter: inhibits Gal4-VP16 luciferase reporter, ROR gamma counter-screen | Drosophila S2 Gal4-VP16 UAS-luciferase, luminescence, 20 h | Potency, µM (highest dose often 53.6 µM), for the others: at the top dose activity, negative = inhibition, hits mostly inhibitors | hit rate 3.5% among 310,000 | AID 2546;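 further: Gal4-VP16 expression switched on by copper sulfate through the metallothionein promoter; potency means the concentration at half of the fitted maximal effect; on the % scale 0 is the no-effect control and ±100 the full control effect; nearly all actives have a fitted effect of over 50% in size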
a7 integrin act: activates integrin-mediated alleviation for muscular dystrophy | hit rate 0.064% among 350,000 | Potency, µM (titrated, usually from 38.3 µM), for inactives: at the highest dose activation, hits mostly activators | alpha7betagal myoblasts, beta-gal FDG fluorescence, 48 h;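 further: potency means the concentration at half of the fitted maximal effect; 100% = response of the positive control SU9516; nearly all actives have a fitted effect of over 60% in size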
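Alpha7betagal+/- myoblasts (passage 13) were plated 16-24 hr, then exposed to compounds (1:260 dilution of DMSO stock) for 48 hours at 37C. After MPER lysis, β-galactosidase reporter activity was read as FDG fluorescence (ex 480/em 540) after 30 minutes.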
RORgamma inh: ROR gamma (mouse) transcription inhibition | P51450 | hit rate 5.4% among 310,000 | AID 2551 | Potency, µM (doses to about 53.6 µM), for the others: at the top dose activity change, negative = inhibition, most hits filed as inhibitors | Drosophila S2 Gal4-RORgamma UAS-luciferase reporter, 20 h; further: potency means the concentration at half of the fitted maximal effect; on the % scale 0 is the no-effect control and ±100 the full control effect; nearly all actives have a fitted effect of over 60% in size
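Compounds are pin-transferred onto Drosophila Schneider cells expressing a copper-inducible Gal4–ROR gamma transactivation domain fusion. After 1 hr, copper sulfate is added to 700 uM final; luciferase is read 20 hr later.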
Giardia killer: kills Giardia lamblia. Giardia lamblia trophozoite viability. activity change, % at 7.66 µM, hits read low. hit rate 0.15% among 340,000. AID 540267; in the data active means activity change below about -80%; inconclusive means between about -30% and that limit;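 further: parasites exposed to compound for two days anaerobically before the ATP read; on the % scale 0 is the no-effect control and ±100 the full control effect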
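Luminescence from cellular ATP indicates surviving trophozoites (100 cells/well) following 48 hrs anaerobic compound treatment at 37 deg C; signal develops 15-30 min at room temperature.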
ERG Ets-DNA blk: ERG Ets/DNA interaction inhibition. AID 624246. P11308. fluorescence polarization, His-ERG Ets domain / labelled DNA. Potency, µM (top dose mostly 76.9 µM), for the others: at the highest dose FP activity, negative = inhibition, hits mostly inhibitors. hit rate 0.028% among 370,000; active means well fitted inhibition curve with a large enough effect in the polarisation, with a control signal flat; inconclusive means small, poorly fitted or top-dose-only effect, or effect the other way, or a change in a side signal; inactive means no such curve, though single readings can be large or run the other way; the % refers to the polarisation;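 further: polarization taken with two DNA probes labelled with fluorescein and Texas red; potency means the concentration at half of the fitted maximal effect; % of control where 0% means no effect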
Target sequence (P11308 whole entry, looked up, the tested form may be a part): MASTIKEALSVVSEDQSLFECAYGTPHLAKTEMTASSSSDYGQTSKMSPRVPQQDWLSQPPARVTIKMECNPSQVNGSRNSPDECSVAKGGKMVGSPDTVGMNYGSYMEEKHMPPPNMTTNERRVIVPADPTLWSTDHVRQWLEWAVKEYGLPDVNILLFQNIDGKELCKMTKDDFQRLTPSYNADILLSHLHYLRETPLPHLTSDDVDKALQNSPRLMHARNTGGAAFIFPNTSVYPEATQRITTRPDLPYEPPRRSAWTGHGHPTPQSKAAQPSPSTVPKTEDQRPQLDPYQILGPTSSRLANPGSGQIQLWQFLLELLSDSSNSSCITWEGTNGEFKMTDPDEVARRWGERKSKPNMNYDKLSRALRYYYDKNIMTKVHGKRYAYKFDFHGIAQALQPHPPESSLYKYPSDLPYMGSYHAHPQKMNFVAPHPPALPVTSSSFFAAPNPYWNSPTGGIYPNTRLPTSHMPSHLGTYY
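His-tagged ERG Ets domain (1 uM in the protein solution; 300mM KCl, 50mM Tris-HCl, 1mM EDTA, 1mM DTT, pH 7.5) received compound, then a probe mix of 5 nM fluorescein-DNA and 100nM Texas-615-DNA. Fluorescence polarization was read for both dyes.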
The depositor's hits bear a star; u = inconclusive; x = no result given; [ ] = dose if it differs, or a comment. Unless noted, the call rests on the fitted dose curve; in most records, active means well fitted curve in the direction sought with a large enough effect; inconclusive means small, poorly fitted or top-dose-only effect, or another doubt; inactive means no such curve, though single readings can be large; an effect the other way counts as inactive or inconclusive.

SMILES | VP16 counter | a7 integrin act | RORgamma inh | Giardia killer | ERG Ets-DNA blk
O=C(N/N=C/c1cccs1)c1cccc(S(=O)(=O)Nc2ccc(Cl)cc2)c1 | 5.6µM* | -2% | 4µM* | 10 | 3%
COC(=O)c1cccc(NC(=S)NCc2ccc(Cl)cc2)c1 | 4%[0.365 µM] | -15% | u | -10 | -1%
CN(C)CCNc1ncnc2c1sc1nc(-c3ccccc3)c3c(c12)CCCC3 | 2.8µM* | -25% | u | -12 | 20%
Cc1ccc(S(=O)(=O)Nc2ncnc3sc(C)c(C)c23)cc1 | x | 3% | x | -15 | -15%
COc1ccc(-c2noc(CCCC(=O)NC3CCCCC3)n2)cc1 | 16µM* | -17% | 79% | 3 | -3%
COc1ccccc1C(=O)NC(=S)Nc1cccnc1Cl | u | 5% | 10µM* | 3 | 8%
CCC1CCCCN1C(=O)CCc1nnc(Cc2cc(OC)ccc2OC)o1 (stereo not drawn) | -9% | -12% | 3% | -10 | 13%
Oc1c(C(c2ccccc2Cl)N2CCCC2)ccc2cccnc12 (stereo not drawn) | -80% | -43% | 1.6µM* | 25 | 0%
CC(=O)N(C1=C(Cl)C(=O)c2ccccc2C1=O)C1CCCCC1 | 11µM* | -39% | 10µM* | -13 | 9%
Cc1nnn(-c2nonc2N)c1C(=O)N/N=C/c1cccc2ccccc12 | 13µM* | -25% | -116% | -2 | 1%
Cc1ccc(C(=O)NC(=S)Nc2ccc(N3CCN(C(=O)c4ccco4)CC3)cc2)cc1 | 5.6µM* | 20% | 13µM* | -2 | -1%
O=C(CSc1n[nH]c(=O)n1Cc1ccco1)Nc1ccccc1Cl | -11% | 13% | -1% | -2 | 8%
O=C(CCN1C(=O)c2ccccc2C1=O)NC(=S)Nc1ccccc1 | u | -12% | 13µM* | -3 | -1%
Cc1cc(SCC(=O)c2cc3ccccc3o2)nc2ccccc12 | u | -24% | 11µM* | -3 | -2%
CCOC(=O)Cc1c(C)nc2c(-c3ccc(Cl)cc3)c[nH]n2c1=O | 16µM* | -26% | 5.6µM* | 1 | 15%
COc1cc(/C=N/O)ccc1OCc1ccc(Cl)cc1 | u | x | 1.1µM* | x | x
Cc1ccc(S(=O)(=O)N2CCN(C(=O)C(Cc3ccccc3)NC(=O)c3ccccc3)CC2)cc1 (stereo not drawn) | x | -15% | x | 24 | 21%
O=C(CC1OC(=O)c2ccccc21)NNC(=O)c1ccc(F)cc1 (stereo not drawn) | x | 23% | x | 3 | -10%
CC(C)=CCC/C(C)=C/CO/N=C1/C[C@@H](O)[C@@H](O)[C@@H]2[C@@H]3C(=O)N(Cc4ccc5c(c4)OCO5)C(=O)[C@H]3CC[C@@H]12 | -9%[10 µM] | x | -1%[10 µM] | x | x
CCN1C(=O)[C@@H]2[C@@H](c3ccc(-c4ccc(C(C)=O)cc4)cc3)N3CCCC[C@@]3(C(=O)OC)[C@@H]2C1=O | x | -3% | x | -4 | -2%
O=C(Nc1ccc(S(=O)(=O)N2CCOCC2)cc1)c1cccs1 | -17% | -12% | 30% | -7 | -7%
COc1ccc(C(CC(=O)N2CCCC(C)C2)c2c(O)cc(OC)cc2OC)cc1 (stereo not drawn) | 14% | -20% | 2µM* | 2 | 9%
Nc1cccnc1Sc1cccc(Cl)c1 | -13% | 6% | 1% | 1 | -29%
CC(C)CO/N=C1/C[C@@H](O)[C@@H](O)[C@@H]2[C@@H]3C(=O)N(C(C)(C)C)C(=O)[C@H]3CC[C@H]12 | -7%[10 µM] | x | 13%[10 µM] | x | x
CN1C(=O)/C(=C/c2cn(CC(=O)NCc3ccco3)c3ccccc23)NC1=S | 6% | x | -20% | x | x
SMILES | VP16 counter | a7 integrin act | RORgamma inh | Giardia killer | ERG Ets-DNA blk
O=C(N/N=C/c1cccc([N+](=O)[O-])c1)c1cc[n+](CCO)cc1 | -2% | 4% | -12% | -23 | -13%
CCOc1ccccc1NC(=S)NC1CC2CCC1C2 (stereo not drawn) | 7.1µM* | 13% | 2.8µM* | 0 | -16%
Cc1ccc2c(c1)C(c1ccccc1)N(C(=O)COc1ccc(Cl)cc1Cl)CC(=O)N2 (stereo not drawn) | x | x | x | x | -1%
CC1CN(C(=O)CN(C)S(=O)(=O)c2ccc3ccccc3c2)CC(C)O1 (stereo not drawn) | -5% | 1% | 36% | 10 | 14%
CC(C)C1=NN(C(=O)c2cccnc2)C(O)(C(F)(F)F)C1 (stereo not drawn) | u | 2% | -49% | -9 | x
CC(C)(C(=O)N[C@H](CO)c1ccccc1)C(=O)N[C@H](CO)c1ccccc1 | 5% | 0% | 2µM* | -24 | -3%
N#Cc1cccc2c1-c1ccccc1/C2=N/NC(N)=O | -22% | -25% | -13% | 5 | -5%
Cc1c(C(=O)N(C)c2cccc(C(F)(F)F)c2)sc2nc3n(c(=O)c12)CCCCC3 | x | x | x | x | 0%
O=C(CCc1ccc(Oc2cc([N+](=O)[O-])cc([N+](=O)[O-])c2)cc1)N1CCCCC1 | 13µM* | -47% | u | -22 | -11%
CC(=O)N=c1sc2nc3ccccc3nc2n1N(C(C)=O)C(C)=O | u | 23% | 10µM* | -4 | 3%
O=C(/C(=C(\O)c1ccccc1)c1nc2ccccc2[nH]1)c1ccccc1 | u | -2% | 7.9µM* | -10 | -20%
Cc1ccc(NS(=O)(=O)c2ccc(NC(=O)C3CC3)cc2)c(C)c1 | 25µM* | -10% | 82% | -8 | -2%
N=c1n(CC(=O)c2ccc(Br)s2)c2ccccc2n1Cc1ccccc1 | 14µM* | -17% | 10µM* | 5 | -4%
Cc1cc(C(=O)CSc2nnc(N)s2)c(C)n1Cc1cccs1 | 11µM* | 6% | 8.9µM* | -27 | x
COc1cc(C2NC(=O)NC(C)=C2C(=O)Nc2cc(C)cc(C)c2)ccc1O (stereo not drawn) | x | x | x | x | -2%
O=C1c2ccccc2NC(c2ccc([N+](=O)[O-])cc2)N1O (stereo not drawn) | 3% | -13% | 11µM* | -7 | -8%
CN1CCN(C(=S)NC(=O)/C=C/c2cccs2)CC1 | u | 12% | 10µM* | 22 | -18%
CCCCC(=O)NC(=S)NNC(=O)c1ccc(Cl)cc1Cl | -13% | -22% | 11µM* | -28 | 1%
O=C1C(Cl)=C(NC(=O)c2ccccc2)C(=O)C(Cl)=C1NC(=O)c1ccccc1 | u | -13% | 7.1µM* | 7 | 5%
CCC1=NN(C(=O)CCc2ccccc2O)C(O)(C(F)(F)F)C1 (stereo not drawn) | u | 21% | 10µM* | -15 | 2%
CCOC(=O)Cc1c(C)nc2c(-c3ccccc3)cnn2c1C | -8% | 17% | 27% | -13 | -5%
CC(C)=CC(=O)Oc1ccc(C(=O)N(C)c2ccccc2I)cc1 | 22% | x | 33% | 36 | x
COc1ccc(-c2nc(Cn3c(SCc4ccc(C)cc4)nc4cccnc43)c(C)o2)cc1OC | x | x | x | x | 1%
